Screens: PubChem, National Center for Advancing Translational Sciences (NCATS)
Hits are enriched below; roughly 2.9% of the tested compounds scored in any of these assays.
Nrf2 activator – activates Nrf2 signaling; actives 0.31% (n = 410,000); Potency, µM (series often up to 46.1 µM), hits mostly activators; AREc32 ARE-luciferase reporter (MCF7-derived line), luminescence, 24 h; AID 624171; note: nearly all actives have a fitted effect of over 65% in size
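Quantitative high-throughput format: AREc32 reporter cells, 1000 per well, received compound by pin transfer and were incubated 24 hr at 37 deg C, 5% CO2, before Steady-Glo luminescence detection.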
A549 tox-1 – A549 cytotoxicity, counter-screen for Nrf2 inhibitors; A549 ARE-Fluc cells, CellTiter-Fluor viability, 18-24 h; Potency, µM (series often up to 46 µM), hits mostly inhibitors; actives 0.16% (n = 390,000)
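Cytotoxicity counterscreen: CellTiter-Fluor fluorescence was measured in A549 ARE_Fluc cells after 18-24 h of compound exposure in a concentration series. The subsequent BugLite luminescent read reports ARE-luciferase activity.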
ATXN2 expr inh – ATXN2 expression inhibition. HEK-293 ATXN2-luciferase reporter, luminescence, 24 h. Potency, µM (series often up to 57 µM), usual class: inhibitors. actives 0.72% (n = 360,000). AID 1745845; note: nearly all actives have a fitted effect of over 55% in size
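qHTS (up to 57 uM final) was run with 24 h compound exposure of reporter cells at 37 °C. Each well was multiplexed: SteadyGlo luminescence measured ATXN2-luciferase expression after a fluorogenic Gly-Phe-AFC viability readout (25 uM final).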
S2 tox – reduces viability in counter-screen for ATXN expression inhibitors. AID 651635. Potency, µM (highest dose often 56.7 µM), actives largely listed as cytotoxic. S2 cells (HEK-293 line with an ATXN2-luciferase reporter) viability, CellTiter-Fluor protease fluorescence, 24 h. actives 0.49% (n = 400,000); note: nearly all actives have a fitted effect of over 40% in size
Nrf2 block – Nrf2 pathway inhibition. actives 2.1% (n = 360,000). Potency, µM (highest dose often 46 µM), actives largely listed as inhibitors. A549 ARE-Fluc reporter, luciferase luminescence, 18-24 h; note: nearly all actives have a fitted effect of over 60% in size
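Nrf2 function is reported as luminescence of an ARE-controlled luciferase in A549 cells. Compounds were tested at several concentrations, and a CellTiter-Fluor read on the same wells flagged cytotoxicity.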
FLuc enzyme inh – firefly luciferase inhibition, Nrf2 hit validation | shares compounds with Nrf2 block | purified firefly luciferase, luminescence inhibition | Potency, µM (doses to about 57.5 µM), actives largely listed as inhibitors | actives 4% (n = 1,400) | AID 720522; note: nearly all actives have a fitted effect of over 65% in size
Target sequence (P08659 whole entry, looked up): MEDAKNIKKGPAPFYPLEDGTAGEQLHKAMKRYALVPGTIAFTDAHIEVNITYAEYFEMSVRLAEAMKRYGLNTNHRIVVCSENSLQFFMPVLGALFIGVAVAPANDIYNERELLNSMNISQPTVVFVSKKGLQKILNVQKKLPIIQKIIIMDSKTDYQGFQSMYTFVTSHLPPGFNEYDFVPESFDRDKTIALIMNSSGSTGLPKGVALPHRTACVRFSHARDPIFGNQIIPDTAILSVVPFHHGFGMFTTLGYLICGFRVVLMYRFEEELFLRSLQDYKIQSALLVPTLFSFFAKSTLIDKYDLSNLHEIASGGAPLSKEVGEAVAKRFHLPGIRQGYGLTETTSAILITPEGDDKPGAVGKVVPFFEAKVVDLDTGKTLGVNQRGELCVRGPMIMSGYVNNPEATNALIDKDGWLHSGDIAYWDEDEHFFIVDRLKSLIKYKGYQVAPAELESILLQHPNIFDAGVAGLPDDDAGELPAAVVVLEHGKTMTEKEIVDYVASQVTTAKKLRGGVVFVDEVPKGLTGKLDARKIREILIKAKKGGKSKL
A549 tox-2 – toxic to A549 ARE-Fluc cells in Nrf2 counterscreen. Potency, µM (highest dose often 46.1 µM), hits mostly inhibitors. A549 ARE-Fluc cells, cytotoxicity counterscreen. AID 720523. actives 2% (n = 1,400). shares compounds with Nrf2 block;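 note: cells exposed to compounds for 18 to 24 hours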
Nrf2 ARE inh – Nrf2 inhibition confirmed, A549 ARE-luciferase; shares compounds with Nrf2 block; A549 ARE-firefly luciferase reporter, luminescence; Potency, µM (doses to about 46.1 µM), usual class: inhibitors; actives 74% (n = 1,400); AID 720524; note: nearly all actives have a fitted effect of over 65% in size
Of the large screens only hits and unclear results are named; the others gave an inactive call (follow-up assays come after a bar, where shown); ! = repeats disagree. Calls come from the whole dose curve; as a rule, active = well fitted curve in the direction sought with a large enough effect; inconclusive = small, poorly fitted or top-dose-only effect, or another doubt; inactive = no such curve, though single readings can be large; an effect the other way counts as inactive or inconclusive.

COc1cccc(Cn2c(NCc3ccco3)nc3c2c(=O)n(C)c(=O)n3C)c1	A549 tox-1 inconclusive, Nrf2 block 8.2µM | FLuc enzyme inh inactive | A549 tox-2 inactive | Nrf2 ARE inh 6.5µM
O=C(Nc1ccc(-c2nc3ccccc3[nH]2)cc1)c1ccco1	Nrf2 block inconclusive
Cc1c(C#N)c(N)nc2c3c(sc12)NC(=O)CC3c1ccc(F)cc1 (stereo not drawn)	none
CCN(CC)c1ccc(/C=C/c2ccncc2)cc1	none (no result: Nrf2 activator, A549 tox-1, ATXN2 expr inh, S2 tox, Nrf2 block) | FLuc enzyme inh inactive | A549 tox-2 6.51µM | Nrf2 ARE inh 1.46µM
COc1ccc(-c2nc(CSCC(=O)N3CCN(c4ccc(OC)cc4)CC3)c(C)o2)cc1	Nrf2 block 4.61µM (no result: ATXN2 expr inh, S2 tox) | FLuc enzyme inh inactive | A549 tox-2 inactive | Nrf2 ARE inh 9.2µM
C[n+]1ccc(/C=C/c2c[nH]c3ccc(F)cc23)cc1	A549 tox-1 inconclusive, Nrf2 block 1.2µM | FLuc enzyme inh inactive | A549 tox-2 inconclusive | Nrf2 ARE inh 1.8µM
CS(=O)(=O)c1ccc(NC(=O)c2ccccc2-n2cnnn2)cc1	none
CCn1nc(NC(=O)C2CCCO2)c2cc3cccc(C)c3nc21 (stereo not drawn)	none (no result: S2 tox)
Nc1nc(NCc2c(F)cccc2Cl)nn1-c1ccccc1	S2 tox inconclusive
O=C(Cn1cnc2ccccc21)Nc1ccc(SC(F)F)cc1	Nrf2 block 4.11µM | FLuc enzyme inh inactive | A549 tox-2 inactive | Nrf2 ARE inh inconclusive
CC(=O)c1cccc(NS(=O)(=O)c2cc(-c3onc(C)c3C)ccc2C)c1	Nrf2 block 8.2µM | FLuc enzyme inh inactive | A549 tox-2 inactive | Nrf2 ARE inh 5.8µM
Cn1cc(/C=C/c2cc[n+](C)cc2)c2cc(F)ccc21	A549 tox-1 inconclusive, ATXN2 expr inh inconclusive, Nrf2 block 1.6µM (no result: S2 tox) | FLuc enzyme inh inactive | A549 tox-2 inactive | Nrf2 ARE inh 1.6µM
O=C(Nc1nccs1)c1ccc(S(=O)(=O)NCc2cccs2)cc1	none
CCN(CC)c1ccc(N=Nc2ncn[nH]2)cc1	A549 tox-1 inconclusive, Nrf2 block inconclusive (no result: S2 tox)
Cc1ccc(S(=O)(=O)N(C)Cc2ccc(C(=O)N/N=C/c3ccc(OC(F)F)cc3OC(F)F)cc2)cc1	Nrf2 block 9.2µM | FLuc enzyme inh inactive | A549 tox-2 inactive | Nrf2 ARE inh 4.61µM
O=c1c2ccccc2nc2n1CCN2Cc1ccc(Cl)cc1	Nrf2 block 5.8µM | FLuc enzyme inh inactive | A549 tox-2 inactive | Nrf2 ARE inh 4.11µM
N=c1ccn(Cc2ccc(F)cc2)cc1	Nrf2 block 2.31µM (no result: ATXN2 expr inh) | FLuc enzyme inh inconclusive | A549 tox-2 20.6µM | Nrf2 ARE inh 23.1µM
Cc1ccc(Cl)cc1N1CCN(C(=O)CSc2nnc3n2C(C)(C)Cc2ccccc2-3)CC1	A549 tox-1 inconclusive, ATXN2 expr inh inconclusive, S2 tox inconclusive, Nrf2 block 6.51µM | FLuc enzyme inh inactive | A549 tox-2 inconclusive | Nrf2 ARE inh 6.51µM
Cc1ccc(N(CC2=NCCN2)c2cccc(O)c2)cc1	A549 tox-1 inconclusive, Nrf2 block 7.31µM! | FLuc enzyme inh inactive | A549 tox-2 inactive | Nrf2 ARE inh 10.3µM
COc1ccccc1C(=O)NCCCNC(=O)c1cccnc1	Nrf2 block 1.84µM | FLuc enzyme inh inactive | A549 tox-2 inactive | Nrf2 ARE inh inactive
COc1cccc(NC(=O)N(Cc2cn(C)c3ccccc23)C2CCCCC2)c1	A549 tox-1 inconclusive, ATXN2 expr inh inconclusive, S2 tox inconclusive, Nrf2 block 3.3µM | FLuc enzyme inh inactive | A549 tox-2 inconclusive | Nrf2 ARE inh inconclusive
CC(C)NC(=O)C1CCN(C(=O)c2cc3sccc3n2Cc2ccc(Cl)cc2)CC1	ATXN2 expr inh inconclusive, S2 tox inconclusive, Nrf2 block 5.8µM | FLuc enzyme inh inactive | A549 tox-2 inconclusive | Nrf2 ARE inh 4.11µM
COc1cccc(NC(=O)c2ncn[nH]2)c1	none
O=c1cc(NCc2ccccc2)nc2n1CCCS2	none
COc1ccc(-c2nnc(N(C)C(=O)c3ccco3)s2)cc1OC	none
CNC(=S)Nc1ccc(N2CCN(c3ccc(C(F)(F)F)cn3)CC2)nc1	ATXN2 expr inh inconclusive, Nrf2 block 4.1µM | FLuc enzyme inh inactive | A549 tox-2 inactive | Nrf2 ARE inh 6.5µM
CC(=O)Nc1cccc(NC(=O)c2c(-c3c(Cl)cccc3Cl)noc2C)c1	S2 tox inconclusive
Cc1cccc(/C=C/c2cccs2)n1	none (no result: Nrf2 activator, A549 tox-1, ATXN2 expr inh, S2 tox, Nrf2 block) | FLuc enzyme inh inactive | A549 tox-2 inactive | Nrf2 ARE inh 2.6µM
O=C(COc1ccc(S(=O)(=O)NC2CCCCC2)cc1)N1CCN(c2cccc(Cl)c2)CC1	A549 tox-1 inconclusive, Nrf2 block 5.8µM | FLuc enzyme inh inactive | A549 tox-2 inactive | Nrf2 ARE inh 9.2µM
COc1ccccc1NS(=O)(=O)c1ccc2c(c1)NC(=O)CC(=O)N2	none
NC(=O)Cc1ccc(C(=O)c2ccccc2F)s1	none
O=C(c1ccc(COc2ccccc2Br)o1)N1CCN(c2ccccn2)CC1	Nrf2 block inconclusive (no result: ATXN2 expr inh, S2 tox)
C=CCOc1ccc(CN(C)CC(O)COc2cccc3ccccc23)cc1 (stereo not drawn)	A549 tox-1 inconclusive
CCN(C(=O)c1cc2c(=O)[nH]c3ccc(C)cc3c2s1)c1ccccc1C	S2 tox inconclusive, Nrf2 block inconclusive
O=[N+]([O-])c1ccc(-c2cnc(NO)nc2)cc1	S2 tox inconclusive
Cc1cccc(N2CCN(C(=O)C3CCC(CNS(=O)(=O)c4cccs4)CC3)CC2)c1C (stereo not drawn)	ATXN2 expr inh inconclusive, S2 tox inconclusive, Nrf2 block 6.5µM | FLuc enzyme inh inactive | A549 tox-2 inactive | Nrf2 ARE inh 8.2µM
COc1cc(OC)c(C(=O)N(Cc2ccco2)Cc2cccs2)cc1OC	none (no result: Nrf2 activator, ATXN2 expr inh, S2 tox)
O=C(Nc1ccccc1)C1CC(=O)n2ncnc2N1 (stereo not drawn)	Nrf2 block inconclusive
CCC(Sc1nc2ccsc2c(=O)n1CCC(=O)O)C(=O)Nc1ccc(Cl)cc1 (stereo not drawn)	S2 tox inconclusive (no result: A549 tox-1, ATXN2 expr inh, Nrf2 block)
Fc1ccc(NC(=S)N2CCCN(c3ccc(C(F)(F)F)cn3)CC2)c(F)c1	Nrf2 block 2.9µM (no result: ATXN2 expr inh) | FLuc enzyme inh inactive | A549 tox-2 inactive | Nrf2 ARE inh 5.8µM
